Laboratory results reported in PubChem BioAssay AID1259422 (The Scripps Research Institute Molecular Screening Center, 2018).
Out of some 640,000 compounds screened, about 9,300 (1.5%) were called active. Cut-off read from the data, not from the text of the source: active = inhibition above about 32%; inactive = the rest. For the sample, actives were picked, then their nearest neighbours and some compounds at random.

Assay: TEAD-YAP interaction inhibition, primary screen, TEAD-YAP interaction inhibitor project, luminescence, HEK-TIYL cells (AID 1259422);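 note: 0% = median of test compound wells and 100% = reference inhibitor wells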
Settings: TEAD-Gal4/YAP UAS-luciferase luminescence, at 9.12 µM, stronger effect = higher value
In the case of CC(=O)c1ccc(NC(=O)CN2C(=O)C3C4CCC(C4)C3C2=O)cc1 (stereo unspecified), the inhibition was -12% (inactive). In the case of O=C(O)CCn1c(-c2ccccc2)csc1=Nc1ccccc1, the inhibition was -48.6% (inactive). With COc1ccc(CNCc2c(C(=O)O)[nH]c3ccccc23)cc1 the inhibition was -5.51% (inactive). For CCN1/C(=C/c2ccc3cc(C)ccc3[n+]2CC)Sc2ccc(OC)cc21, the inhibition was 83.3% (active). With COc1cccc(/C=N/N=C2/NC(=O)CS2)c1O the inhibition was 58.3% (active). In the case of COc1cc(C(=O)Nc2cc(-c3nc4ccc(C)cc4o3)ccc2C)ccc1OCc1ccc(Cl)cc1, the inhibition was -64.2% (inactive). In the case of Cc1nc(NC(=O)/C=C/c2cccc([N+](=O)[O-])c2)sc1C(=O)N(C)C, the inhibition was -12.3% (inactive). With CCCC(=O)Nc1ccccc1C(=O)O the inhibition was -0.09% (inactive). For O=C(CC1(O)C(=O)Nc2c(C(F)(F)F)cccc21)c1ccc(Cl)s1 (stereo unspecified), the inhibition was -1.56% (inactive). In the case of O=C(Nc1ccccc1)c1ccc(CSc2ccc(Cl)cc2)cc1, the inhibition was 1.08% (inactive). For NC(=O)c1ccc(-c2nc(NCCO)c3ncn(-c4ccsc4)c3n2)cc1, the inhibition was 18.6% (inactive). With Cc1cccc2c(N)c3c(nc12)CCCC3 the inhibition was -0.9% (inactive). In the case of CCc1ccccc1N1C(=O)NC(=O)/C(=C\c2cc(C)n(-c3cccnc3)c2C)C1=O, the inhibition was -3.42% (inactive). With CN(CCC(=O)Nc1cccc(F)c1)Cc1ccccc1 the inhibition was 2.01% (inactive). In the case of N=C1c2ccccc2CN1NC(=O)c1ccccc1-n1cccc1, the inhibition was 11.5% (inactive). For O=C(NC(=O)c1cccc(F)c1)OC1CCS(=O)(=O)C1 (stereo unspecified), the inhibition was -5.15% (inactive). In the case of COc1cc(Nc2ccnc(Nc3ccc(N4CCOCC4)cc3)n2)cc(OC)c1OC, the inhibition was 72.7% (active). With Oc1ccc(/C=N/Nc2nn[nH]n2)c(O)c1 the inhibition was -11.8% (inactive). In the case of Cc1ccc(C(=O)NCCNc2ccc([N+](=O)[O-])cc2Cl)cc1, the inhibition was 34.1% (active). In the case of NC(=O)c1cc(NC(=O)C(F)(F)F)cc(C(N)=O)c1, the inhibition was -9.16% (inactive). For CCNC(=O)C1CCN(c2nc(C)cc(C)n2)CC1, the inhibition was -5.09% (inactive). With COc1ccc(Cl)cc1C(=O)N1CCN(c2cccc(Cl)c2)CC1 the inhibition was 64% (active). For CCn1cc(C(=O)N2CCc3c(nc(N4CCC(C)CC4)[nH]c3=O)C2)cn1, the inhibition was -0.66% (inactive). In the case of CCn1c(CNc2c(C)cccc2C)nnc1SCC(N)=O, the inhibition was -2.12% (inactive). For COc1cc2nc(NCc3ccc4c(c3)OCO4)nc(N)c2cc1OC, the inhibition was 8.22% (inactive). In the case of Cc1ccc(Nc2nc(-c3cccs3)cs2)cc1, the inhibition was 64.2% (active). For Cc1nnc(SCC(=O)c2ccc3c(c2)OCCO3)o1, the inhibition was -48.4% (inactive). For O=C(CSc1cccc2cccnc12)N/N=C/c1cccnc1, the inhibition was 46.5% (active). In the case of CC1(C2CCN(C(=O)c3ccc(N4CCCCC4)cc3)CC2)NC(=O)NC1=O (stereo unspecified), the inhibition was -7.9% (inactive). With O=C(Nc1ccc2c3c(cccc13)CC2)c1cc([N+](=O)[O-])cc([N+](=O)[O-])c1 the inhibition was -9.02% (inactive). In the case of Cc1cc(C)c(NC(=O)c2c(Cl)nc(C)c(Cl)c2C)c(C)c1, the inhibition was -2.91% (inactive). With CCn1c(=O)[nH]c(=O)c2c(C(F)(F)F)cc(C(F)(F)F)nc21 the inhibition was -11.4% (inactive). For Cc1nc(N2CCN(c3ccccn3)CC2)c2c(C)c(C(=O)Nc3ccccc3C(F)(F)F)sc2n1, the inhibition was -2.56% (inactive). In the case of Cc1ccc2c(c1)NC(=O)C(CC(=O)NCCN(C)C1CCCCC1)O2 (stereo unspecified), the inhibition was -13.3% (inactive). In the case of COC(CNc1cc(-c2cccc(C(F)(F)F)c2)nc(-c2ccncc2)n1)OC, the inhibition was 14.2% (inactive). In the case of CC(C)n1c(Nc2ccc(N3CCOCC3)cc2)nc2c(NCCc3ccc(O)cc3)ncnc21, the inhibition was 12.6% (inactive). In the case of O=C(/C=C/c1ccc2c(c1)OCCO2)c1ccc(O)cc1, the inhibition was 63.9% (active). With COc1cc(NS(=O)(=O)c2ccc(N/C=C\C(=O)c3cccs3)cc2)nc(OC)n1 the inhibition was -5.11% (inactive). For CCOc1ccc(C(=O)O/N=C(\N)c2ccc(OC)cc2)cc1OCC, the inhibition was -6.66% (inactive). With Cc1ccc(S(=O)(=O)N2CCCC2C(=O)NCCO)cc1 (stereo unspecified) the inhibition was -1.16% (inactive). For CCOc1ccc(C2N(c3cccc(Cl)c3)C(=O)C3CCCN32)cc1OC (stereo unspecified), the inhibition was 0.7% (inactive). For COC(=O)c1ccc2c(c1)C(=O)/C(=C\c1ccccc1O)O2, the inhibition was -31.1% (inactive). For c1ccc(-n2ncc3c(N4CCCC4)ncnc32)cc1, the inhibition was 37.8% (active). With CCOC(=O)c1cnc2c(Cl)c(Cl)ccc2c1NCCOC(=O)c1cccnc1 the inhibition was 0.48% (inactive). For CCCC(=O)Nc1nc2ccc(S(=O)(=O)N(C)C)cc2s1, the inhibition was -15.2% (inactive). With O=C(Cc1cccc(Cl)c1)NCc1ccccc1 the inhibition was -42.3% (inactive). With O=C(Nc1cccc2ccccc12)c1nc2c(nnn2Cc2ccc(F)cc2)c(=O)[nH]1 the inhibition was -2.87% (inactive). With Cc1ccnc(NC(c2ccc3cccnc3c2O)c2c(F)cccc2Cl)c1 (stereo unspecified) the inhibition was 34.7% (active). In the case of Cc1c(Cl)cccc1NC(=O)c1cnn2c(C(F)(F)F)cc(-c3ccco3)nc12, the inhibition was 0.28% (inactive). With COc1ccc(NC(=S)Nc2ccccc2C(C)=O)cc1 the inhibition was 8.25% (inactive). With Oc1c(C(Nc2ccccn2)c2ccc(OC(F)F)cc2)ccc2cccnc12 (stereo unspecified) the inhibition was 70.2% (active). With COc1ccccc1N1C(=O)C2C(C(C)=O)=NN(c3cccc(Cl)c3)C2C1=O (stereo unspecified) the inhibition was 2.39% (inactive). In the case of CC(=O)N1CCC(N(C(=O)C2CC2)c2ccc3c(c2)CCN3C(C)=O)CC1, the inhibition was 46.4% (active). With Cc1cccc(NC(c2cccc(F)c2)c2ccc3ccc(C)nc3c2O)n1 (stereo unspecified) the inhibition was 1.53% (inactive). With CCCCNc1cc(-c2cccc(OC)c2)ncn1 the inhibition was 64.6% (active). In the case of O=C(COc1ccc([N+](=O)[O-])cc1)Nc1ccc2oc(-c3cccc(F)c3)nc2c1, the inhibition was -7.11% (inactive). In the case of Cc1cccc(C)c1-n1c(N)c(C(=O)Nc2cccc(Cl)c2)sc1=S, the inhibition was -13.7% (inactive). For CCn1c(COc2ccccc2)nnc1Sc1ccc([N+](=O)[O-])cc1C=O, the inhibition was 59.5% (active). In the case of CC1Nc2c(c(=O)oc3ccccc23)NC1=O (stereo unspecified), the inhibition was -13.4% (inactive). In the case of CC(=O)c1cccc(-c2ccc(C(=O)NCCN3CCOCC3)s2)c1, the inhibition was -17.5% (inactive). In the case of Cc1cc(-c2nc3cc(N)ccc3o2)ccc1Br, the inhibition was 1.99% (inactive). In the case of O=C(COC(=O)CSCc1c[nH]c(=O)[nH]c1=O)Nc1nc(-c2ccccc2)cs1, the inhibition was -38% (inactive). In the case of CCCCOc1ccccc1C1C(C(=O)OCCOCC)=C(C)NC2=C1C(=O)CC(C)(C)C2 (stereo unspecified), the inhibition was -1.41% (inactive). With O=C1c2ccc(Br)cc2C(=O)N1CNc1cccc(F)c1 the inhibition was 2.19% (inactive). With Cc1cc(C)n(-c2nc(Nc3ccc(OC(F)(F)F)cc3)nc(-n3nc(C)cc3C)n2)n1 the inhibition was -10.5% (inactive). In the case of CCOc1ccc(C2=CC(c3cc(OC)c(OC)c(OC)c3)n3ncnc3N2)cc1 (stereo unspecified), the inhibition was 66.9% (active). In the case of O=C(Cc1c(F)cccc1Cl)Nc1ccc(Cl)cn1, the inhibition was -7.57% (inactive). In the case of COc1ccccc1Nc1nc(-c2ccc(Cl)cc2)cs1, the inhibition was -12% (inactive). With Cc1cccc(NC(=O)CC2SC(=Nc3ccccc3)NC2=O)c1 (stereo unspecified) the inhibition was 3.61% (inactive). With Cn1cc(-c2nc(Nc3ccc(-n4cnc(N5CCC(O)CC5)n4)cc3)ncc2Br)cn1 the inhibition was 85.4% (active). In the case of Cc1nc2sccn2c1C(=O)NCc1cccc(Cl)c1, the inhibition was 12.9% (inactive). With COc1ccc(-c2nnc(SCC(=O)NC(=O)NCc3ccco3)o2)cc1OC the inhibition was 12.3% (inactive). For CCOc1ccc(Br)cc1S(=O)(=O)Nc1ccccc1C(=O)O, the inhibition was 3.25% (inactive). For COc1cc(C(=O)N/N=C/c2cccs2)cc(OC)c1OC, the inhibition was 61.3% (active). In the case of COc1cc(-c2cnn3c(N4CCOCC4)ccnc23)cc(OC)c1OC, the inhibition was 76.6% (active). For CC(=O)c1cc(Cl)cc(Cl)c1O, the inhibition was -4.24% (inactive). For CC1CC(=O)Nc2ccccc2N1C(=O)Cc1ccc(Cl)cc1 (stereo unspecified), the inhibition was -16.4% (inactive). For OC1CCN(c2ccnc3c(-c4ccoc4)cnn23)CC1, the inhibition was -22.8% (inactive). For CCOC(=O)c1ccc(NC(=O)c2ccc(S(=O)(=O)N3CCN(C(=O)OCC)CC3)cc2)cc1, the inhibition was -0.65% (inactive). For CCOc1ccc(C2C(C#N)=C(N)N(c3cccc(C)c3)C3=C2C(=O)CC(C)(C)C3)cc1 (stereo unspecified), the inhibition was 56.6% (active). With CC(=O)c1ccc(OCC(=O)Nc2c(F)c(F)cc(F)c2F)cc1 the inhibition was -0.14% (inactive). For COc1ccccc1N1CCN(C(=O)CSc2nc3ccsc3c(=O)n2-c2ccccc2)CC1, the inhibition was 1.01% (inactive). In the case of COCCNc1nc(-c2ccc(C)cc2)ccc1C(=O)N1CCN(C)CC1, the inhibition was -12% (inactive). For C/C(=N/NC(=O)c1ccccn1)c1ccccc1, the inhibition was 14.7% (inactive). For O=C(Nc1c(C(=O)N2CCC(Cc3ccccc3)CC2)cnn1-c1ccccc1)c1ccco1, the inhibition was -7.49% (inactive). With Cc1cc2oc(=O)cc(C)c2cc1NC(=O)COc1ccccc1 the inhibition was 18.6% (inactive). With CCOC(=O)CSC1=C(C#N)C(c2sccc2C)CC(=O)N1 (stereo unspecified) the inhibition was 56.8% (active). In the case of Cc1cc(C)n2cc(CN3CCc4ccccc4C3)nc2n1, the inhibition was -0.09% (inactive). In the case of O=C(N/N=C/c1ccccc1Cl)C(=O)N/N=C/c1ccccc1Cl, the inhibition was 9.07% (inactive). With Cc1c(C(=O)Nc2ccc(F)cc2F)sc2ncnc(N3CCc4ccccc4C3)c12 the inhibition was 12.9% (inactive). For Cc1nc(N2CCN(c3ccccn3)CC2)c2c(C)c(C(=O)NCCN3CCOCC3)sc2n1, the inhibition was 14.5% (inactive). With Cc1ccc(S(=O)(=O)N2CCCCC2CCNC(=O)C(=O)NCCO)cc1 (stereo unspecified) the inhibition was -1.73% (inactive). In the case of CCCCn1c(CNC(=O)c2cccc(OC)c2)nnc1SCC(=O)Nc1sc2c(c1C(=O)OCC)CCCC2, the inhibition was 1.81% (inactive). For O=C1OC(c2ccccc2Cl)=N/C1=C\c1ccco1, the inhibition was 4.9% (inactive). With Cc1c(C(=O)N/N=C/c2cccc([N+](=O)[O-])c2)nnn1-c1nonc1N the inhibition was -6.33% (inactive). For O=c1oc2cc(O)ccc2cc1-c1ccc(F)cc1, the inhibition was 36% (active). With N#Cc1ccccc1S(=O)(=O)Nc1ccc(Cl)cc1 the inhibition was 7.64% (inactive). For Cc1cc(CNC(=O)c2cc(COc3ccc4ncccc4c3)on2)nn1C, the inhibition was 12.1% (inactive). In the case of O=C1CN(C(=O)CCl)c2ccccc2N1, the inhibition was 14.1% (inactive). With O=C(Nc1ccc(Cl)c(Cl)c1)c1ccc(C(=O)Nc2ccc(Cl)c(Cl)c2)cc1 the inhibition was -3.3% (inactive). In the case of CC(C)(C)NCCOc1ccccc1F, the inhibition was 14.1% (inactive).
